Test results published in the supplement of paper PMC6555819.

Tests used:
Experiment in all cases: PBM binding z-score (relative to random genomic background probes); higher = stronger binding; sequences stand for … in GC…GCGATTGACAGCGTAGAATGAAGG
[1] = tested on: LXRa:RXRa (NR concentration 270 nM, RXRa partner concentration 90 nM)
In short: (§1)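 Ligand-free nuclear receptor dimers were bound for 1 h to custom Agilent 4×180K protein-binding microarrays. Detection used antibodies against each partner (one per run). Binding z-scores rest on regression-normalized fluorescence, with random background probes as the reference.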

[2] = tested on: LXRa homodimer (NR concentration 270 nM)
In short: as §1

[3] = tested on: LXRb homodimer (NR concentration 270 nM)
In short: as §1

[4] = tested on: PPARa:RXRa (NR concentration 270 nM, RXRa partner concentration 90 nM)
In short: as §1

[5] = tested on: PPARg:RXRa (NR concentration 180 nM, RXRa partner concentration 90 nM)
In short: as §1

[6] = tested on: PPARg:RXRa 270nM:90nM, anti-RXR (NR concentration 270 nM, RXRa partner concentration 90 nM)
In short: as §1

[7] = tested on: PPARg:RXRa 30nM:10nM, anti-RXR (NR concentration 30 nM, RXRa partner concentration 10 nM)
In short: as §1

[8] = tested on: PPARg:RXRa 90nM:30nM, anti-RXR (NR concentration 90 nM, RXRa partner concentration 30 nM)
In short: as §1

[9] = tested on: PPARg:RXRa DBDmut IVT, anti-RXR (DBD mutation: RXRa K156A/R161A, NR concentration 270 nM, RXRa partner concentration 90 nM)
In short: as §1

[10] = tested on: PPARg:RXRa IVT, anti-PPARg (NR concentration 270 nM, RXRa partner concentration 90 nM)
In short: as §1

[11] = tested on: PPARg DBDmut:RXRa IVT, anti-PPARg (DBD mutation: PPARg1 K132A/R137A, NR concentration 270 nM, RXRa partner concentration 90 nM)
In short: as §1

[12] = tested on: PPARg DBDmut IVT, anti-PPARg (DBD mutation: PPARg1 K132A/R137A, NR concentration 270 nM)
In short: as §1

[13] = tested on: PPARg homodimer (NR concentration 180 nM)
In short: as §1

[14] = tested on: PXR homodimer (NR concentration 270 nM)
In short: as §1

[15] = tested on: RARa:RXR (NR concentration 270 nM, RXRa partner concentration 90 nM)
In short: as §1

[16] = tested on: RARa homodimer (NR concentration 270 nM)
In short: as §1

[17] = tested on: RARb:RXRa (NR concentration 270 nM, RXRa partner concentration 90 nM)
In short: as §1

[18] = tested on: RARb homodimer (NR concentration 270 nM)
In short: as §1

[19] = tested on: PXR:RXRa (NR concentration 270 nM, RXRa partner concentration 90 nM)
In short: as §1

| Sequence | PBM binding z-score [1] | PBM binding z-score [2] | PBM binding z-score [3] | PBM binding z-score [4] | PBM binding z-score [5] | PBM binding z-score [6] | PBM binding z-score [7] | PBM binding z-score [8] | PBM binding z-score [9] | PBM binding z-score [10] | PBM binding z-score [11] | PBM binding z-score [12] | PBM binding z-score [13] | PBM binding z-score [14] | PBM binding z-score [15] | PBM binding z-score [16] | PBM binding z-score [17] | PBM binding z-score [18] | PBM binding z-score [19] |
| --- | --- | --- | --- | --- | --- | --- | --- | --- | --- | --- | --- | --- | --- | --- | --- | --- | --- | --- | --- |
| CAAACCAGGTCAAGAGGTCAAAGTCCGCTTCCCG | 6.66 | 6.64 | 1.8 | 6.68 | 8.56 | 7.51 | 5.51 | 7.2 | 5.93 | 6.81 | 3.85 | 3.15 | 8.14 | 3.35 | 8.42 | 3.47 | 5.6 | 5.59 | – |
| CCAGACAGGTGAGAAGGTAACTCAGCCTCGATTA | 0.435 | 0.0228 | -0.0173 | 0.833 | 0.522 | 0.838 | 0.0404 | 0.628 | 1 | 0.964 | -0.28 | -0.249 | 1.03 | 0.138 | 0.486 | 0.698 | 0.666 | 0.841 | 0.228 |
| GCTGCTAGGTCAACTGATGGCCAGCTAAAGCTCG | 2.54 | -0.17 | -0.174 | 3.6 | 2.45 | 3.01 | 0.617 | 2.13 | 4.28 | 4.14 | -0.855 | -0.449 | 1.12 | -0.837 | 1.88 | -0.722 | 4.23 | 3.32 | 1.1 |
| CGAACTAGGTCTAAGGACAGTGAAAGGCGACGTA | -0.762 | -0.416 | -1.3 | 0.792 | 2.4 | 3.45 | 1.89 | 3.31 | 2.2 | 1.78 | – | -0.598 | -0.156 | -0.563 | 0.0659 | -0.52 | 0.287 | 0.133 | -0.521 |
| CCTGCGAGGTCATGGTCAGCTAATCTACAGTATG | 5.55 | 1.41 | 0.772 | 5.87 | 5.93 | 5.94 | 2.34 | 4.57 | 3.79 | 4.21 | 2.09 | 1.64 | 4.94 | 1.06 | 5.88 | 1.08 | 5.01 | 4.02 | 5.39 |
| TCTGCTAGGTCATCGATGGTCAGCTAATCTGCTA | 3.21 | -0.333 | -0.256 | 3.2 | 1.74 | 3.32 | 1.82 | 2.45 | 3.54 | 4.24 | 0.105 | -0.541 | 0.22 | -0.703 | 2.07 | -1.04 | 4.02 | 3.19 | 1.81 |
| CCTACTGGGCCTAAGGTCATTGATTCCAATGCTC | 2.93 | 2.32 | 0.209 | 4.53 | 7.98 | 8.17 | 7.15 | 8.08 | 1.25 | 3.86 | -0.629 | -0.793 | 2.07 | 1.98 | 3.54 | 0.174 | 3.15 | 3.54 | 3.7 |
| TTGCCAAGGTGAAAGGTCGTTGATGCACGCCTTG | 3.11 | -0.0355 | -0.723 | 5.16 | 8.02 | 7.51 | 6.32 | 8.1 | 1.69 | 4.55 | -0.0211 | -0.745 | 1.54 | -0.137 | 5.68 | -0.379 | 3.06 | 2.56 | 4 |
| AATACAGGGTAACTAGGCCAGAGTAGGTACGAAT | 0.106 | -0.23 | -0.0777 | 2.01 | 2.82 | 2.44 | 0.877 | 1.88 | 3.4 | 4.67 | 1.24 | 0.826 | 0.854 | 0.0219 | -0.00374 | 0.0183 | 0.804 | 0.549 | -0.078 |
| TAGCCTAAGTCATGCGGGCCAGTATAGTGTCGGC | -0.396 | -0.595 | -1.13 | -0.167 | -0.117 | -0.602 | -0.673 | -0.77 | -0.333 | -0.138 | -0.862 | -1.37 | -0.139 | -0.831 | -0.11 | -1.14 | -0.165 | -0.506 | -0.538 |
| CCAACTAGGTCAAAGGACAGTGAAAGGCGACGTA | 2.56 | 0.453 | 0.227 | 5.08 | 9.64 | 8.24 | 6.76 | 8.84 | 7.57 | 7.88 | – | 0.729 | 1.68 | 0.436 | 2.36 | 0.964 | 4.07 | 3.15 | 1.09 |
| CGAACGAGGTCATCCAGGACAGTGAATACATTGA | 6.03 | 1.53 | 1.78 | 6.37 | 7.79 | 7.07 | 3.9 | 6.1 | 5.37 | 6.11 | 3.53 | 2.68 | 4.36 | 9.68 | 6.05 | 1.86 | 5.11 | 4.1 | – |
| CGAACTAGGTCGTCCAGGACAGTGAATACATTGA | 0.121 | -0.214 | -0.486 | 2.09 | 2.47 | 1.89 | 0.4 | 1.39 | 5.71 | 4.97 | 0.213 | 0.237 | -0.545 | -0.263 | 0.281 | -0.365 | 1.14 | 0.392 | 0.256 |
| GATACAGGGTCAAGGTCAGAGTACGCGTATTGAT | 5 | 1.48 | 0.776 | 5.88 | 7.68 | 6.67 | 4.07 | 5.8 | 2.93 | 5.18 | 1.47 | 0.678 | 2.96 | 1.84 | 5.53 | 2.12 | 5.11 | 5.14 | 5.08 |
| TAGCCTAGGGCATTCAGGGGCCAGTATAGAAAGC | -0.052 | -0.233 | -0.352 | 0.0278 | 0.0283 | -0.154 | -0.552 | -0.385 | -0.268 | 0.75 | -0.631 | -1.01 | -0.114 | -0.113 | 0.405 | -0.803 | 1.42 | 1.35 | -0.0151 |
